Assay outcomes (PubChem BioAssay)
This is one part of a sample in which hits are shown more often than they occur.
TDP1 cell noCPT = qHTS for Inhibitors of human tyrosyl-DNA phosphodiesterase 1 (TDP1): qHTS in cells in absence of CPT | DT40 Tdp1-/- hTDP1 cells, no CPT, ATP luminescence, 48 h | 420,000 compounds, 15% hits | Potency, µM (series often up to 46.2 µM), for the others: at the top dose activity change, negative = growth inhibition, most hits filed as inhibitors; note: potency is the fitted concentration of half-maximal effect; nearly all actives have a fitted effect of over 55% in size
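Readout: luminescence from CellTiter-Glo after 30 min in the dark at RT. Cells: DT40 Tdp1-/- with stable hTDP1, 400/well. Exposure: compounds alone, ≥48 hr, 37 °C.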
12-LOX inh = inhibitors of human 12S-lipoxygenase ALOX12; P18054; purified 12hLO, xylenol orange hydroperoxide absorbance; Potency, µM (doses to about 108 µM), without a hit: top-dose activity change, negative = inhibition, hits mostly inhibitors; 580,000 compounds, 1.1% hits; note: potency is the fitted concentration of half-maximal effect
Target sequence (P18054 whole entry, looked up): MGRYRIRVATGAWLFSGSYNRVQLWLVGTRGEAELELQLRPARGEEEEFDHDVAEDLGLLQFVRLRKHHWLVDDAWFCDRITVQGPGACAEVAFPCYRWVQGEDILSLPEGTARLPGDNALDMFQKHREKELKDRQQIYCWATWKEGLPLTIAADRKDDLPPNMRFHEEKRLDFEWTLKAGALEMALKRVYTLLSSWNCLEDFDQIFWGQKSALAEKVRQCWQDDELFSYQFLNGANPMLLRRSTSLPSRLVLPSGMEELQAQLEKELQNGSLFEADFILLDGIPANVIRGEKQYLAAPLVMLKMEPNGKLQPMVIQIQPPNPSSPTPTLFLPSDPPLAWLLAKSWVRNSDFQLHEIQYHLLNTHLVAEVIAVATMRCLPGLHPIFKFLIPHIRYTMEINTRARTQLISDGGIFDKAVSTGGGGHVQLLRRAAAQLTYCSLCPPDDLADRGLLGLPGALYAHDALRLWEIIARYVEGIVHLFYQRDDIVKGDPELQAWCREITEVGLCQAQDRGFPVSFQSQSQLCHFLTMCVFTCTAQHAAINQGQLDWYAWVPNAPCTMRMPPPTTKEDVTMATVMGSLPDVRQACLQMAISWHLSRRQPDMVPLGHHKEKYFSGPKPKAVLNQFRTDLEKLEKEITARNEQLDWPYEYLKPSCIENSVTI
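Purified human 12hLO at 150 nM in 25 mM Hepes, 0.01% Triton X-100, pH 7.0, preincubated 15 min at room temperature with compound. Reaction started with 40 uM arachidonic acid, 30 min at room temperature. Hydroperoxide measured by Fe-xylenol orange, 573/405 nm absorbance ratio.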
HT1080 IDH1KD tx = HT-1080 IDH1 knockdown cell toxicity (counter line); HT-1080 IDH1 knockdown viability, ATP luminescence, 48 h; Potency, µM (doses to about 46.1 µM), without a hit: at the top dose activity, negative = toxicity, most hits filed as cytotoxic; 360,000 compounds, 2% hits; AID 686971;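 note: potency is the fitted concentration of half-maximal effect; 0% = DMSO wells and -100% = cell-free medium wells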
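In this qHTS, HT-1080 cells depleted of IDH1 are exposed for 48 h at 37 °C to compound titrations. Toxicity is scored from CellTiter-Glo luminescence, with DMSO as full viability and medium alone as none.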
HT1080NT lethal = kills 2HG-producing HT-1080-NT fibrosarcoma cells; Potency, µM (doses to about 46.1 µM), for the others: top-dose activity, negative = less viability, usual class: cytotoxic; 360,000 compounds, 1.6% hits; HT-1080-NT fibrosarcoma viability, CellTiter-Glo ATP luminescence, 48 h; AID 686970;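 note: NT is the 2HG producing partner of a matched IDH1 knockdown line; potency is the fitted concentration of half-maximal effect; 0% = DMSO-treated cells and -100% = media-only wells without cells; nearly all actives have a fitted effect of over 55% in size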
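HT-1080-NT; 750 cells/well; 5% FBS RPMI; 48 h compound, 37 degrees C; CellTiter-Glo luminescence; curve fitting and curve-class assignment.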
IL1B secr inh = inflammasome signaling inhibition, IL-1 beta readout. 360,000 compounds, 4.7% hits. activity change, % at 57.5 µM. THP-1 LPS/ATP IL-1B secretion, AlphaLISA, 16 h; active compounds read low. AID 743279; in the data active = activity change below about -50%; inconclusive = mostly about -30% to -49%
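THP-1 cells pretreated 1 hr with compounds (up to 57.5 uM final), then stimulated with LPS (250 ng/mL final) plus ATP (1.25 mM final); secreted IL-1B measured by AlphaLISA after 16 hr, decreased signal indicating inhibition.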
DT40 TDP1 CPT = growth inhibition of DT40 Tdp1-/-;hTDP1 cells with camptothecin (screen for TDP1 inhibitors) | chicken DT40 Tdp1-/-;hTDP1 cells + 20 nM CPT, ATP luminescence, 48 h | Potency, µM (top dose mostly 46.2 µM), without a hit: top-dose activity change, negative = growth inhibition, hits mostly inhibitors | 420,000 compounds, 12% hits | AID 686979; note: potency is the fitted concentration of half-maximal effect; nearly all actives have a fitted effect of over 55% in size
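Cell growth measured by CellTiter-Glo luminescence after a minimum 48 h, 37 C compound exposure with 20 nM CPT in Tdp1-knockout DT40 cells stably expressing hTDP1, seeded 400/well; qHTS titration format.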
Starred values were filed as active, the others as inactive; ? = inconclusive; . = no result shown; [ ] = another dose, or the depositor's remark. Unless noted, calls come from the whole dose curve; as a rule, active = well fitted curve in the direction sought with a large enough effect; inconclusive = small, poorly fitted or top-dose-only effect, or another doubt; inactive = no such curve, though single readings can be large; an effect the other way counts as inactive or inconclusive. Unless noted, % is set by controls: 0 for no effect and ±100 for the full control effect.

SMILES	TDP1 cell noCPT	12-LOX inh	HT1080 IDH1KD tx	HT1080NT lethal	IL1B secr inh	DT40 TDP1 CPT
CCc1ccc(NC(=O)CCCc2nnc3n(CC(C)C)c(=O)c4sccc4n23)cc1	23.1µM*	0.0%	.	.	.	20.6µM*
CN(C)/N=C/c1cc([N+](=O)[O-])ccc1O	?	-9.6%	-2.7%	8.1%	23.3	-23.0%
CC1(C(=O)Nc2ccccc2)Cc2c(-c3cccc(C(F)(F)F)c3)ccnc2O1 (stereo not drawn)	?	-4.2%	-18.1%	-2.3%	?	?
Cn1nccc1C(=O)NCC1Cn2cccc2C(=O)N1Cc1ccccc1 (stereo not drawn)	.	45.1%	.	.	.	.
CC(C)NC(=O)N1CCN(C(=O)c2cccnc2)C[C@H]1C(=O)N[C@@H](CC1CCCCC1)C(N)=O	.	27.1%	.	.	.	.
CC1C(=O)N(Cc2ncc(-c3ccccc3)o2)C(=O)N1c1ccccc1 (stereo not drawn)	.	38.5%	.	.	.	.
CCOc1ccc(C(c2c(O)cc(C)n(Cc3ccco3)c2=O)N2CCN(C)CC2)cc1 (stereo not drawn)	-9.3%	?	.	.	.	-12.0%
COc1ccc(CCn2c(=O)c3cccnc3n(CC(=O)Nc3ccc(C)c(F)c3)c2=O)cc1OC	20.6µM*	?	.	.	.	4.11µM*
CCOc1ccc(CN2CCN(CCCc3ccccc3)CC2CCO)cc1 (stereo not drawn)	?	-8.9%	-4.7%	-14.9%	-51.7*	?
CCc1c(-c2ccc(Br)cc2)ncn1Cc1cccc(-c2ccccc2)c1	5.17µM*	?	?	?	-61.8*	7.31µM*
O=S(=O)(c1cccc2ccccc12)N1CCC2CC1c1cc(-c3ccc4c(c3)OCO4)ccc12 (stereo not drawn)	?	4.9%	23.3%	?	27.2	?
O=C(CN(Cc1ccccc1)C(=O)c1cccc([N+](=O)[O-])c1)Nc1c(Cl)cc(Cl)cc1Cl	11.6µM*	4.9%	-15.3%	-15.8%	-0.7	8.2µM*
O=S(=O)(c1ccc(Cl)cc1)c1nnn2c1nc(NCc1cccs1)c1sccc12	23.1µM*	0.0%	.	.	.	?
Cn1c(SCC(=O)NN2C(=O)NC(C)(c3ccccc3)C2=O)nnc1-c1ccncc1 (stereo not drawn)	29.1µM*	5.8%	1.8%	-2.4%	0.0	-14.6%
CCOC(=O)[C@H]1[C@H]2COc3ccc(Br)cc3[C@@H]2N2C(=O)CN(Cc3ccc(C)cc3)C(=O)[C@@]12C	?	-13.5%	1.8%	-6.1%	-22.6	?
CCC(C)(C)NC(=O)/C=C/c1cc(OC)c(OC)c(OC)c1	.	-1.8%	.	.	.	.
O=S1(=O)C=C(SCc2cccc(Cl)c2)Nc2ccccc21	-27.1%	-22.0%	12.1%	0.3%	-50.6*	?
COc1ccc2c(c1)cc(C(=O)Nc1ccc(C)cc1C)n2C	.	0.8%	.	.	.	.
O=C(CN1CCN(S(=O)(=O)N2CCCCCC2)CC1)Nc1ccc(Br)cc1	?	10.7%	-1.8%	-4.4%	-26.9	?
Cc1ccc(Cc2cc(C)ncc2C)c(C)c1	.	30.5%	.	.	.	.
CN(C)Cc1cc(CC2(NCc3ccc(C#N)cc3)COC2)no1	.	3.5%[176 µM]	.	.	.	.
COCc1ccc(C(=O)Nc2ccccc2C(=O)NCc2cccnc2)cc1	6.4%	8.4%	13.2%	3.6%	-13.8	1.5%
COc1ccc(-c2nc(CS(=O)CC(=O)NC3CCCc4ccccc43)c(C)o2)cc1OC (stereo not drawn)	?	2.3%[57.4 µM]	-0.2%	-0.5%	-17.3	?
CCN(CC)S(=O)(=O)c1ccc(OCC(=O)NCc2ccco2)cc1	-18.9%	-7.7%	2.0%	4.7%	-0.8	?
COc1cc(-c2cc(OC)c3c(C)oc(C)c3c(=O)c2)ccc1OC(=O)c1cccc(C)c1	13µM*	?	.	.	.	23.1µM*
CCN1C(=NCc2cc(OC)c(OC)c(OC)c2)N[C@@H](c2ccccc2)C(C(=O)OC)=C1C	-15.7%	.	3.4%	7.2%	-13.3	?
C=CCOC(=O)C1=C(C)N(Cc2cc(F)cc(F)c2)C(=O)CC1c1ccccc1Cl (stereo not drawn)	.	67.5%	.	.	.	.
COc1ccc(CCNCc2c(C(=O)O)c(C)n(Cc3ccccc3C)c2C)c(OC)c1	18.4µM*	-22.9%	.	.	.	?
COc1ccc(OC)c(NC(=O)c2cc3oc4ccccc4c3cc2O)c1	16.4µM*	0.0%	?	?	30.9	?
CNC(=O)C1(N2CCC[C@H]2C(=O)NCCOC)CCOCC1	.	10µM*	.	.	.	.
